“And” between values parts separate entries of the source, which are not always exact repeats. Equal values may be shown once. Where a structure was tested more than once in an assay, its records may differ in their call. The source made the active and inactive calls. How the source made its calls: active means hit-call score of the fitted dose curve at least 0.9, where 1 is the maximum; inactive means score below 0.9.
The compounds below were run on Vascular endothelial growth factor receptor 2 (Homo sapiens) (UniProt P35968) (assay: BSK_4H_VEGFRII: BioMAP Diversity Plus: 4H Assay for Vascular endothelial growth factor receptor 2 (VEGFR2) Biomarker Activity (AID 2283031)). Details: primary human endothelial cells (HUVEC); actives raise or lower the signal.
Description: BSK_4H is a cell-based, multiplexed-readout assay that uses umbilical vein endothelium, a human vascular primary cell, with measurements taken at 24 hours after chemical dosing in a 96-well plate.BSK_4H_VEGFRII is an assay component measured in the BSK_4H assay. It measures VEGFRII antibody related to regulation of gene expression using ELISA technology.Data from the assay component BSK_4H_VEGFRII was analyzed into 1 assay endpoint. This assay endpoint, BSK_4H_VEGFRII, was analyzed with bidirectional fitting relative to DMSO as the negative control and baseline of activity. Using a type of binding reporter, gain or loss-of-signal activity can be used to understand changes in the signaling as they relate to the gene KDR. Furthermore, this assay endpoint can be referred to as a primary readout, because this assay has produced multiple assay endpoints where this one serves a signaling function. To generalize the intended target to other relatable targets, this assay endpoint is annotated to the kinase intended target family, where the subfamily is receptor tyrosine kinase.
The levels of cell surface (or secreted, indicated by the prefix "s") biomarker endpoints were measured by ELISA. Overt cytotoxicity to cells in confluent adherent cultures (all systems other than the BT system) was assessed by measuring total protein levels using sulforhodamine B (SRB) staining in parallel cultures at the time of biomarker measurements, indicated as SRB endpoints. For proliferation assays for adherent cell types, individual cell types are cultured at sub-confluence and relative cell numbers quantified by SRB staining at time points optimized for each system (48 h: 3C and CASM3C systems; 72 h: BT and HDF3CGF systems; 96 h: SAg system). SRB was performed by staining cells with 0.1% SRB after fixation with 10% TCA and reading wells at 560 nm.Viability and proliferation of PBMC (T cells) was quantified by Alamar Blue reduction for the SAg and BT systems. For PBMC viability (referred to as PBMC Cytotoxicity within the assay endpoint names), cells were plated (75,000/well in a 96-well plate) and then chemical samples added for 1 h before addition of activators, SEB and TSST-1 (20 ng/mL final concentration each). Cells were incubated for 90 h. Then, Alamar Blue (20 uL/well) (Invitrogen, Cat DAL1100) was added for 6 h, and the plates were read with a fluorescence microplate reader at 546/580 nm (excitation/emission). For PBMC proliferation, cells were plated and activated as above but incubated for only 16 h prior to addition of Alamar Blue. Plates were read after 6 h.
With `COc1ccc(C(c2ccc(OC)cc2)C(Cl)(Cl)Cl)cc1` the AC50 was 31.2 µM (active).
For `COc1nc(C)nc(NC(=O)NS(=O)(=O)c2ccccc2Cl)n1`, the outcome was “inactive”.
For `CC1=C(C(=O)Nc2ccccc2)SCCO1`, the outcome was “inactive”.
In the case of `CC(C)(C)c1ccc(CSc2cnn(C(C)(C)C)c(=O)c2Cl)cc1`, the AC50 is reported as 12.3 µM (active).
With `CS/C(C)=N/OC(=O)N(C)SN(C)C(=O)O/N=C(\C)SC` the AC50 was 28.7 µM (active).
For `CCOC(=O)C(Cl)Cc1cc(-n2nc(C)n(C(F)F)c2=O)c(F)cc1Cl` (stereo not given), the outcome was “inactive”.
For `CCNc1nc(Cl)nc(NC(C)C)n1`, the outcome was “inactive”.
With `Fc1ccc(Oc2ccnc3cc(Cl)cc(Cl)c23)cc1` the AC50 was 27.2 µM (active).
In the case of `CON(C)C(=O)Nc1ccc(Cl)c(Cl)c1`, the outcome is reported as “inactive”.
For `CO/C=C(/C(=O)OC)c1ccccc1Oc1cc(Oc2ccccc2C#N)ncn1`, the outcome was “inactive” and the AC50 was 21.1 µM (active).
For `Cc1ccc(-c2c(Cl)nc(C#N)n2S(=O)(=O)N(C)C)cc1`, the AC50 was 20 µM (active).
In the case of `N#Cc1cc(Br)c(O)c(Br)c1`, the outcome is reported as “inactive”.
With `CCCCNC(=O)n1c(NC(=O)OC)nc2ccccc21` the outcome was “inactive”.
In the case of `O=C(O)c1nc(Cl)ccc1Cl`, the outcome is reported as “inactive”.
For `CNC(=S)S`, the outcome was “inactive”.
`CCON=C(CC)C1=C(O)CC(c2c(C)cc(C)cc2C)CC1=O` (stereo not given) was tested, and the outcome was “inactive”.
For `COC(=O)C(C)Oc1ccc(Oc2ccc(Cl)cc2Cl)cc1` (stereo not given), the AC50 was 20 µM (active) and the outcome was “inactive”.
In the case of `C=CCC1=C(C)C(OC(=O)C2C(C=C(C)C)C2(C)C)CC1=O` (stereo not given), the outcome is reported as “inactive” and the AC50 is reported as 21 µM (active) and 29.4 µM (active) and 20 µM (active).
For `COC(=O)C=C(C)OP(=O)(OC)OC`, the outcome was “inactive”.
With `COC(=O)c1ccccc1C(=O)OC` the outcome was “inactive”.
With `CCOc1cc(Oc2ccc(C(F)(F)F)cc2Cl)ccc1[N+](=O)[O-]` the outcome was “inactive”.
With `COc1nc(C)nc(NC(=O)NS(=O)(=O)c2ccccc2CCC(F)(F)F)n1` the outcome was “inactive”.
`COP(N)(=O)SC` (stereo not given) was tested, and the outcome was “inactive”.
In the case of `O=C(Nc1ccccc1)Nc1ccnc(Cl)c1`, the outcome is reported as “inactive”.
`CC(C)C1(C)N=C(c2nc3ccccc3cc2C(=O)O)NC1=O` (stereo not given) was tested, and the outcome was “inactive”.
For `CCOP(=S)(OCC)SCn1c(=O)oc2cc(Cl)ccc21`, the outcome was “inactive”.
In the case of `CCCCNC(=O)OCC#CI`, the AC50 is reported as 22.9 µM (active) and 32.7 µM (active).
For `CCCCOC(=O)c1ccccc1C(=O)OCCCC`, the outcome was “inactive”.
In the case of `CN(C)C(=S)SSC(=S)N(C)C`, the outcome is reported as “inactive”.
With `COc1nc(NC(C)C)nc(NC(C)C)n1` the outcome was “inactive”.
In the case of `O=C(O)COc1nc(Cl)c(Cl)cc1Cl`, the outcome is reported as “inactive”.
`COP(=S)(OC)Oc1nc(Cl)c(Cl)cc1Cl` was tested, and the outcome was “inactive”.
With `COC(=O)N(OC)c1ccccc1COc1ccn(-c2ccc(Cl)cc2)n1` the outcome was “inactive”.
`C#CCOS(=O)OC1CCCCC1Oc1ccc(C(C)(C)C)cc1` (stereo not given) was tested, and the AC50 was 20 µM (active).
With `Cc1cc(Cl)ccc1OCC(=O)O` the outcome was “inactive”.
In the case of `Cc1c(F)c(F)c(COC(=O)C2C(/C=C(\Cl)C(F)(F)F)C2(C)C)c(F)c1F` (stereo not given), the outcome is reported as “inactive”.
In the case of `CC(C)Oc1cc(-n2nc(C(C)(C)C)oc2=O)c(Cl)cc1Cl`, the AC50 is reported as 32.9 µM (active).
